FLuc modulator: inhibits or activates purified firefly luciferase, miR-21 counter-screen | purified FLuc, Km substrates, luminescence inhibition | actives 6.9% (n = 360,000) | Potency, µM (top dose mostly 57.5 µM), without a hit: at the top dose activity change, negative = inhibition, hits mostly inhibitors | P08659 | AID 588342;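 further: plate controls were vehicle for no effect and reference inhibitor for full effect; nearly all actives have a fitted effect of over 55% in size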
Target sequence (P08659 whole entry, looked up): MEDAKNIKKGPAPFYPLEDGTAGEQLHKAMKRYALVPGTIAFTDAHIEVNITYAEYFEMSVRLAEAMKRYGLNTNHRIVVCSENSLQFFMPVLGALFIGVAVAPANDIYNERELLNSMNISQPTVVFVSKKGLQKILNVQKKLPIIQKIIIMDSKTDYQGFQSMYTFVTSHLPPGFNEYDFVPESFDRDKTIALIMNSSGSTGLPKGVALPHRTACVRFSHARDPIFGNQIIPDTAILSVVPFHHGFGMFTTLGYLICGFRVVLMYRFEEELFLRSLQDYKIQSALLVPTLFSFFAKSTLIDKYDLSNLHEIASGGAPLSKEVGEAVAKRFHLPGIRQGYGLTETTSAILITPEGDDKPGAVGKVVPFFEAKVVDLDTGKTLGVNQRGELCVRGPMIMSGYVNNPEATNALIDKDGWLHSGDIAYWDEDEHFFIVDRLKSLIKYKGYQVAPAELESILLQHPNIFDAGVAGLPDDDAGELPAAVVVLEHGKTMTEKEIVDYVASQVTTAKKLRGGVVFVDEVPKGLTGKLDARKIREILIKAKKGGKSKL
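Purified P. pyralis luciferase (10nM final) with 10uM D-luciferin and 10uM ATP (Km levels) in 50mM Tris acetate pH 7.5, 10mM Mg acetate, 0.01% Tween-20, 0.05% BSA; qHTS 6-point titration, ~60 µM downward; luminescence read.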
SMN2 splice up: enhancers of SMN2 splice variant expression | HEK293 SMN2-luciferase splicing reporter, luminescence, 30-36 h | Potency, µM (titrated, usually from 46.1 µM), without a hit: at the top dose activity change, positive = activation, actives largely listed as activators | actives 2.8% (n = 210,000) | AID 1458; further: % of control where 0% means no effect; nearly all actives have a fitted effect of over 55% in size
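qHTS luciferase splicing reporter: luminescence rises when SMN2 exon 7 is included in transfected HEK293 cells. Compound exposure lasted 30-36 h at 37C, with 4.5 mM final sodium butyrate as control, followed by a ONE-Glo read.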
p53 reactivation: restores transcriptional activity of mutant p53 | H1299 p53-A138V BP100-luciferase reporter, luminescence, 24 h | Potency, µM (doses to about 92.2 µM), inactives show top-dose activity change, positive = activation, usual class: activators | actives 0.063% (n = 320,000) | AID 504706; further: % of control where 0% means no effect; nearly all actives have a fitted effect of over 45% in size
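p53-null H1299 cells stably carrying temperature-sensitive p53-A138V and a BP100-luciferase reporter were pinned with compounds (4-point, 1:5 series) and held 24 hrs at 37 deg C. Luminescence was read 10 min after detection reagent.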
NPC1 prom act: NPC1 promoter activation; Huh7 NPC1 promoter luciferase reporter, 24 h; Potency, µM (highest dose often 9.22 µM), without a hit: at the top dose activation, most hits filed as activators; actives 2.4% (n = 320,000); AID 485313; further: % of control where 0% means no effect; nearly all actives have a fitted effect of over 60% in size
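Compounds in DMSO were transferred onto Huh7 NPC1-luciferase reporter cells pre-incubated 2 h; after 24 h at 37 °C, Amplite reagent was dispensed and luminescence recorded 10 min later.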
Rab9 prom act: activators of Rab9 promoter | Huh7 Rab9 promoter-luciferase reporter, luminescence, 24 h | actives 2.8% (n = 320,000) | Potency, µM (top dose mostly 9.22 µM), for the others: top-dose activation, negative = inhibition, most hits filed as activators; further: % of control where 0% means no effect; nearly all actives have a fitted effect of over 60% in size
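Huh7 reporter line, Rab9 promoter upstream of luciferase. Compound exposure 24 h at 37 °C in reduced-serum medium with 10% FBS. Read-out: luminescence.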
ELG1 genotoxic: genotoxicity induction in ELG1-luciferase HEK293T cells. Potency, µM (series often up to 46 µM), for inactives: at the top dose activity change, positive = activation, actives largely listed as activators. HEK293T ELG1-luciferase reporter, luminescence, 16 h. actives 1.3% (n = 330,000). AID 504466; further: % of control where 0% means no effect; nearly all actives have a fitted effect of over 60% in size
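16 hr compound incubation (37 °C, 5% CO2) of HEK293T cells carrying luciferase-tagged ELG1; luciferase then measured by ONE-Glo luminescence after 30 min at RT.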
Active calls of the source: *; u = inconclusive; x = no result shown; [ ] = another dose, or the depositor's remark. Compounds with a hit are over-represented: about 7.3% of the library has one in this group of screens. The call rests on the fitted dose curve; in most records, active means well fitted curve in the direction sought with a large enough effect; inconclusive means small, poorly fitted or top-dose-only effect, or another doubt; inactive means no such curve, though single readings can be large; an effect the other way counts as inactive or inconclusive. Potency means the concentration at half of the fitted maximal effect.

SMILES	FLuc modulator	SMN2 splice up	p53 reactivation	NPC1 prom act	Rab9 prom act	ELG1 genotoxic
CCOC(=O)Nc1nnc(-c2cccc(OC)c2)s1	u	u	u	10.5%	3.1%	u
CSc1ccc(CCNC(=O)CN2C(=O)COc3ccc(S(=O)(=O)N4CCCCCC4)cc32)cc1	-14.6%	0.4%	x	x	x	x
CCc1ccc(-c2nc(SCC(=O)N(CC)C3CCS(=O)(=O)C3)n[nH]2)cc1 (stereo unspecified)	3.38µM*	x	23.4%	21.4%	u	9.0%
O=C(Nc1ccc(Cl)c(S(=O)(=O)N2CCOCC2)c1)c1ccc2c(c1)OCO2	x	x	1.3%	x	x	-12.4%
CCN1CCN(C(=O)c2ccc(-c3nc4ccccc4s3)s2)CC1	u	11.2µM*	23.9%	u	2.24µM*	13.8%
COc1ccc(/C=C/C(=O)Oc2ccc(/C=N/NC(=O)c3ccncc3)cc2)cc1	3.1%	x	1.9%	-1.4%	-2.9%	-3.8%
COc1ccc(CNC(=O)CSc2nccn(-c3ccc(F)c(F)c3)c2=O)cc1	0.1%	x	7.7%	6.2%	-1.9%	-0.1%
Cc1ccc2nc(-c3ccc4c(c3)OCCO4)cc(C(=O)O)c2c1	2.39µM*	u	0.7%	25.0%	13.1%	u
Cc1ccc(-n2ncc(C(=O)NCCCN3CCc4ccccc4C3)c2C2CCN(C(=O)OC(C)(C)C)CC2)cc1C	-8.9%	x	x	x	x	x
Cc1ccccc1CS(=O)(=O)Cc1ccc(C(=O)NCCc2ccc(Cl)cc2)o1	-19.6%	x	x	x	x	x
CCc1ccc(NC(=S)N2CCCCCCC2)cc1	4.78µM*	15.8µM*	-0.7%	u	u	u
N#CC1=C(N)Oc2c(ccc3ccccc23)C1c1cccs1 (stereo unspecified)	u	17.0%	24.9%	-2.8%	-11.9%	18.4µM*
COc1cc(/C=N/N(C)c2ccccc2)cc(Cl)c1O	13.5µM*	3.3%	11.6%	23.8%	6.2%	11.8%
Cc1ccc(Nc2nnc(SCC(=O)c3c(N)n(C4CC4)c(=O)[nH]c3=O)s2)cc1C	0.757µM*	x	u	12.3%	2.4%	-1.3%
CCN(C(=O)c1cc2ccccc2oc1=O)c1ccccc1	9.53µM*	-21.6%	21.9%	u	u	9.2µM*
COc1ccccc1N=Nc1c(C)[nH][nH]c1=O	u	x	2.9%	-1.7%	0.8%	3.9%
O=C(c1cnccn1)N1CCC2(CC1)CN(c1ccccn1)C2	x	-10.5%	x	x	x	x
O=C(Nc1ccc2nsnc2c1)c1cccs1	-18.7%	-5.9%	8.6%	22.6%	16.6%	-3.8%
Cc1ccc(NC(=O)CCSCCC(=O)Nc2ccc(C)c(C)c2)cc1C	16.9µM*	-1.1%	-3.3%	-0.6%	-3.6%	0.2%
CC(=C\c1ccccc1)/C=C1/SC(=S)N(CCC(=O)O)C1=O	21.3µM*	x	-9.7%	-2.0%	-4.1%[1.84 µM]	4.2%
CC(=O)O[C@H]1CC2(C)[C@@H](C[C@@H](O)[C@H]3[C@@]4(C)CC[C@@H](O)[C@@H](C)[C@@H]4CC[C@@]32C)C1=C(CCC=C(C)C)C(=O)O (stereo partly specified)	x	6.8%	x	1.5%[46.1 µM]	-8.2%[46.1 µM]	x
COc1cccc(NC(=O)CSc2nc3c(oc4ccccc43)c(=O)[nH]2)c1	3.79µM*	29.1%	u	7.5%	-3.5%	5.7%
COc1cccc(NC(=O)C(C)n2c(=O)cc(C(F)(F)F)c3c(C)nn(C)c32)c1 (stereo unspecified)	-3.3%	x	x	x	x	x
NC(=O)/C(=C/c1ccco1)C(N)=S	-0.9%	x	-1.2%	0.8%	1.4%	-3.0%
Cc1ccc(S(=O)(=O)Nc2cc3c(cc2NCc2ccccc2)n(C)c(=O)n3C)cc1	u	14.1µM*	x	x	x	x
SMILES	FLuc modulator	SMN2 splice up	p53 reactivation	NPC1 prom act	Rab9 prom act	ELG1 genotoxic
O=C(CCCc1ccccc1)NCCC1=CCCCC1	23.9µM*	-6.5%	21.6%	-3.9%	3.6%	0.9%
COc1ccc(-c2ccc3c(N)c(C(=O)NC(C)C)sc3n2)cc1OC	16.9µM*	x	-2.5%	-0.4%	11.6%	2.0%
CCCn1nnc(NC(=O)c2ccc(OC)cc2)n1	21.3µM*	u	18.0%	3.98µM*	u	18.4µM*
CCOc1ccccc1-c1noc(CSc2nnc(-c3ccccc3)n2-c2ccc(OC)cc2)n1	1.4%	-11.3%	x	x	x	x
Cc1nn(-c2ccccc2)c(Cl)c1/C=N/Nc1nncc(=O)[nH]1	15.1µM*	x	4.3%	2.7%	-2.5%	10.7%
CCOc1ccc2c(c1)sc(=NC(=O)C1CC1)n2C	7.57µM*	11.2µM*	x	x	x	x
CCn1cc(C(=O)N2CCN(c3ccccc3F)CC2)c(=O)c2cc(S(=O)(=O)N(C)C3CCCCC3)ccc21	u	3.7%	x	x	x	x
Cc1nc2ccc(-c3nc4cc(N)ccc4o3)cc2[nH]1	1.9µM*	2.82µM*	-6.5%	0.398µM*	0.398µM*	u
O=C(O)c1ccc(N/N=C/c2c[nH]c3ccccc23)cc1	0.426µM*	x	-12.9%	-9.3%	-5.3%	u
CCOC(=O)c1cc(-c2ccccc2)nc2nc(N3CCCCC3)sc12	-12.7%	4.8%	6.0%	-3.1%	-7.3%	-5.0%
O=C(OCc1nc2ccccc2s1)c1cnccn1	10.7µM*	-4.0%	u	-2.1%	4.0%	u
O=C(CSc1nnc(NC2CCCCC2)s1)Nc1ccc2c(c1)C(=O)c1ccccc1C2=O	u	11.2µM*	19.1%	3.55µM*	2.82µM*	6.3%
Cc1ncsc1C(=O)Nc1nc2c(s1)CC(C)CC2 (stereo unspecified)	2.13µM*	12.6µM*	u	1.78µM*	u	2.06µM*
CCC(CC)C(=O)N1c2ccccc2C(C)(c2ccccc2)CC1(C)C (stereo unspecified)	-1.9%	-19.7%	x	x	x	x
COc1ccc(-n2nc(C(=O)NCC(=O)N3CCOCC3)c3ccccc3c2=O)cc1Cl	10.7µM*	x	9.6%	-4.1%	-0.2%	-0.3%
O=C(N/N=C/c1coc2ccccc2c1=O)c1ccc(Cl)cc1	-5.7%	x	-11.8%	0.7%	17.8%	-9.4%
Cc1ccc(O)c(-c2n[nH]c3c2C(c2ccccc2F)N(Cc2ccco2)C3=O)c1 (stereo unspecified)	-12.4%	3.6%	x	x	x	x
COC(=O)c1sccc1S(=O)(=O)N1CCN(c2cccc(C)c2C)CC1	-8.5%	x	x	x	x	x
CCOC(=O)C1CCN(S(=O)(=O)c2ccc(-c3nc4ccccc4s3)s2)CC1	21.3µM*	-28.5%	u	29.6%	17.1%	u
Cc1ccc(C)n1-c1nccc(-c2cccs2)n1	2.8%	-22.0%	-0.9%	-7.0%	-7.2%	-0.2%
COc1cc(OC)cc(C(=O)N2CCCc3ccccc32)c1	u	x	18.2%	3.0%	-0.8%	7.3%
O=C(Cn1c2[n+](c3ccc(C(F)(F)F)cc31)CCCCC2)c1ccc2c(c1)OCCO2	1.3%	-4.6%	-0.2%	-2.0%	-4.0%	-7.0%
NS(=O)(=O)c1ccc(N=Cc2c(O)c3ccccc3oc2=O)cc1	-2.8%	-4.2%	2.4%	-4.1%	-0.2%	-5.7%
O=C(C1CCN(S(=O)(=O)c2ccccc2)CC1)N1CCCCCC1	0.0%	x	0.6%	-2.4%	-1.8%	-0.8%
